Read-out in test [1]: Macrophage colony-stimulating factor (MCSF), CSF1 (gene 1435)
The test can be described thus: BSK_hDFCGF_MCSF: BioMAP Diversity Plus: hDFCGF Assay for Macrophage colony-stimulating factor (MCSF) Biomarker Activity (AID 2283060). As to conditions: primary human foreskin fibroblasts; actives raise or lower the signal. In outline: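 Human foreskin primary fibroblasts were treated with test chemical for 24 h, and M-CSF was then measured by ELISA. Data were fitted bidirectionally against DMSO as the negative control and activity baseline.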

A short description of test [2]: BSK_hDFCGF_SRB: Viability Assessment in the BioMAP Diversity Plus: hDFCGF Assay (AID 2283061).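 Also: cells exposed to compound for 24 h before the read.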 The conditions noted are these: primary human foreskin fibroblasts. An outline of the steps: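 Human foreskin primary fibroblasts were treated with compound and assessed 24 h after dosing. Total protein was measured by sulforhodamine B staining (0.1% SRB after 10% TCA fixation, 560 nm read) as a cytotoxicity marker, with bidirectional fitting against DMSO baseline.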

Read-out in test [3]: TIMP metallopeptidase inhibitor 1 (TIMP1), TIMP1 (gene 7076)
Put plainly: BSK_hDFCGF_TIMP1: BioMAP Diversity Plus: hDFCGF Assay for TIMP metallopeptidase inhibitor 1 (TIMP1) Biomarker Activity (AID 2283062). The conditions noted are these: primary human foreskin fibroblasts; actives raise or lower the signal. An outline of the steps:
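Primary human foreskin fibroblasts in the hDFCGF system were dosed with compound for 24 h, then TIMP-1 was measured by ELISA. Activity was fitted bidirectionally relative to DMSO control; parallel SRB staining assessed cytotoxicity.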

Read-out in test [4]: Monokine induced gamma interferon (MIG), CXCL9 (gene 4283)
Put plainly: BSK_hDFCGF_MIG: BioMAP Diversity Plus: hDFCGF Assay for Monokine induced gamma interferon (MIG) Biomarker Activity (AID 2283063). The conditions noted are these: primary human foreskin fibroblasts; actives raise or lower the signal. An outline of the steps:
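ELISA read-out of MIG from primary human dermal fibroblasts 24 h post-dosing. Gain or loss of signal fitted bidirectionally, DMSO as baseline.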

Read-out in test [5]: Matrix Metallopeptidase 1 (MMP1), MMP1 (gene 4312)
The test can be described thus: BSK_hDFCGF_MMP1: BioMAP Diversity Plus: hDFCGF Assay for Matrix Metallopeptidase 1 (MMP1) Biomarker Activity (AID 2283064). As to conditions: primary human foreskin fibroblasts; actives raise or lower the signal. An outline of the steps:
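MMP1 levels quantified by ELISA 24 h after dosing human dermal fibroblast cultures, with parallel SRB total-protein staining for overt cytotoxicity. Data fitted in both directions against DMSO baseline.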

Read-out in test [6]: Vascular cell adhesion molecule 1 (VCAM1), VCAM1 (gene 7412)
Put plainly: BSK_hDFCGF_VCAM1: BioMAP Diversity Plus: hDFCGF Assay for Vascular cell adhesion molecule 1 (VCAM1) Biomarker Activity (AID 2283065). The conditions noted are these: primary human foreskin fibroblasts; actives raise or lower the signal. An outline of the steps: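 Primary human foreskin fibroblasts (hDFCGF system) were dosed with chemical and VCAM-1 was measured by ELISA 24 h later. Bidirectional curve fitting used DMSO as negative control and activity baseline.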

Read-out in test [7]: Plasminogen activator inhibitor-1 (PAI1), SERPINE1 (gene 5054)
Put plainly: BSK_hDFCGF_PAI1: BioMAP Diversity Plus: hDFCGF Assay for Plasminogen activator inhibitor-1 (PAI1) Biomarker Activity (AID 2283066). As to conditions: primary human foreskin fibroblasts; actives raise or lower the signal. In outline: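 ELISA readout of PAI-1 from primary human skin fibroblast cultures, 24 h after compound addition. Gain or loss of signal was fitted bidirectionally against DMSO baseline.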

Read-out in test [8]: Intercellular Adhesion Molecule 1 (ICAM1), ICAM1 (gene 3383)
Put plainly: BSK_KF3CT_ICAM1: BioMAP Diversity Plus: KF3CT Assay for Intercellular Adhesion Molecule 1 (ICAM1) Biomarker Activity (AID 2283067). The conditions noted are these: primary human keratinocytes with fibroblasts; actives raise or lower the signal. In outline: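 Human keratinocyte plus foreskin fibroblast primary co-culture was exposed to chemical for 24 h. ICAM-1 was then quantified by ELISA, and the data were fit bidirectionally against DMSO as the negative control and baseline.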

Read-out in test [9]: Interferon-gamma inducible Protein 10 (IP10), CXCL10 (gene 3627)
Put plainly: BSK_KF3CT_IP10: BioMAP Diversity Plus: KF3CT Assay for Interferon-gamma inducible Protein 10 (IP10) Biomarker Activity (AID 2283068). As to conditions: primary human keratinocytes with fibroblasts; actives raise or lower the signal. An outline of the steps: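 KF3CT co-culture (keratinocytes + foreskin fibroblasts), 24 h compound, IP-10 by ELISA; bidirectional fit vs DMSO baseline.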

Test [10] can be described thus: BSK_KF3CT_SRB: Viability Assessment in the BioMAP Diversity Plus: KF3CT Assay (AID 2283069). As to conditions: primary human keratinocytes with fibroblasts. In outline:
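Cytotoxicity was gauged by SRB staining (0.1% SRB, 10% TCA fixation, 560 nm) of parallel cultures at 24 h. The cells were primary human skin keratinocytes co-cultured with fibroblasts, and activity was fitted in both directions against DMSO.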

Read-out in test [11]: Interleukin-1 alpha (IL1a), IL1A (gene 3552)
The test can be described thus: BSK_KF3CT_IL1a: BioMAP Diversity Plus: KF3CT Assay for Interleukin-1 alpha (IL1a) Biomarker Activity (AID 2283070). As to conditions: primary human keratinocytes with fibroblasts; actives raise or lower the signal. In outline:
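IL-1a was detected by ELISA 24 h after chemical treatment of a co-culture of human skin keratinocytes and foreskin fibroblasts. Gain or loss of signal was fitted against the DMSO baseline.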

Read-out in test [12]: TIMP metallopeptidase inhibitor 2 (TIMP2), TIMP2 (gene 7077)
Put plainly: BSK_KF3CT_TIMP2: BioMAP Diversity Plus: KF3CT Assay for TIMP metallopeptidase inhibitor 2 (TIMP2) Biomarker Activity (AID 2283071). The conditions noted are these: primary human keratinocytes with fibroblasts; actives raise or lower the signal. In outline: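 ELISA readout of TIMP-2 in keratinocyte plus foreskin fibroblast co-cultures (human skin primary cells), 24 h post-dose. Gain or loss of signal fitted relative to DMSO.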

Read-out in test [13]: Transforming growth factor beta 1 (TGFb1), TGFB1 (gene 7040)
The test can be described thus: BSK_KF3CT_TGFb1: BioMAP Diversity Plus: KF3CT Assay for Transforming growth factor beta 1 (TGFb1) Biomarker Activity (AID 2283072). As to conditions: primary human keratinocytes with fibroblasts; actives raise or lower the signal. An outline of the steps:
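Read-out: ELISA for TGF-b1 in keratinocyte/foreskin fibroblast human skin co-culture, 24 h after dosing; bidirectional curve fit vs DMSO baseline; gain or loss of signal scored.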

Read-out in test [14]: C-C motif chemokine 2 (Homo sapiens) (UniProt P13500)
Put plainly: BSK_KF3CT_MCP1: BioMAP Diversity Plus: KF3CT Assay for Monocyte Chemoattractant Protein 1 (MCP1/CCL2) Biomarker Activity (AID 2283073). The conditions noted are these: primary human keratinocytes with fibroblasts; actives raise or lower the signal. An outline of the steps: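 Human keratinocyte plus foreskin fibroblast primary co-culture exposed to chemical for 24 h. MCP-1 levels measured by ELISA. Bidirectional curve fitting relative to DMSO negative control as baseline.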

Read-out in test [15]: urokinase plasminogen activator (uPA), PLAU (gene 5328)
Put plainly: BSK_KF3CT_uPA: BioMAP Diversity Plus: KF3CT Assay for urokinase plasminogen activator (uPA) Biomarker Activity (AID 2283075). As to conditions: primary human keratinocytes with fibroblasts; actives raise or lower the signal. An outline of the steps:
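ELISA read-out of uPA 24 h after dosing human skin keratinocytes co-cultured with foreskin fibroblasts. Signal change fitted both ways relative to DMSO; sulforhodamine B on parallel cultures marks overt cytotoxicity.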

Read-out in the next test: CD40, CD40 (gene 958)
The test can be described thus: BSK_LPS_CD40: BioMAP Diversity Plus: LPS Assay for CD40 Biomarker Activity (AID 2283076). The conditions noted are these: primary human HUVEC with PBMC; actives raise or lower the signal. An outline of the steps: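 Primary human umbilical vein endothelial cells co-cultured with peripheral blood mononuclear cells, LPS-stimulated, were dosed with chemical and read 24 h later. CD40 levels were measured by ELISA and fitted bidirectionally against DMSO as negative control and baseline.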

Read-out in test [16]: E-selectin (Homo sapiens) (UniProt P16581)
Put plainly: BSK_LPS_Eselectin: BioMAP Diversity Plus: LPS Assay for Eselectin Biomarker Activity (AID 2283077). As to conditions: primary human HUVEC with PBMC; actives raise or lower the signal. In outline:
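Human umbilical vein endothelial cells co-cultured with peripheral blood mononuclear cells under LPS stimulation; E-selectin measured by ELISA 24 h after chemical dosing. Activity fitted bidirectionally against DMSO as negative control and baseline.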

Read-out in test [17]: Interleukin-8 (IL8), CXCL8 (gene 3576)
Put plainly: BSK_LPS_IL8: BioMAP Diversity Plus: LPS Assay for Interleukin-8 (IL8) Biomarker Activity (AID 2283078). The conditions noted are these: primary human HUVEC with PBMC; actives raise or lower the signal. An outline of the steps:
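Human umbilical vein endothelial cells co-cultured with PBMC were stimulated with LPS; IL-8 levels were measured by ELISA 24 h after chemical dosing. Activity was fitted bidirectionally against DMSO as negative control and baseline.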

Test [18] can be described thus: BSK_LPS_SRB: Viability Assessment in the BioMAP Diversity Plus: LPS Assay (AID 2283079).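 Also: total protein by sulforhodamine B absorbance as a cytotoxicity measure; measured one day after compound addition; fitted in both directions against DMSO so loss or gain of signal counts.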 The conditions noted are these: primary human HUVEC with PBMC. An outline of the steps: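 Human umbilical vein endothelial cells co-cultured with PBMC (LPS system) were dosed for 24 h. Total protein was stained with 0.1% sulforhodamine B after 10% TCA fixation, read at 560 nm, and fitted bidirectionally against DMSO baseline.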

Where “and” joins values, the source holds several entries; their conditions need not be identical. Equal entries are not always repeated. Some compounds were tested as several samples or in several runs, with calls that do not always agree. Calls of active or inactive are those of the source. The calls were made as follows: active = hit-call score of the fitted dose curve at least 0.9, where 1 is the maximum; inactive = score below 0.9.

Usually AC50 stands for the concentration at which the activity in the assay is half-maximal.

E-selectin (Homo sapiens), sequence (P16581 whole entry, looked up): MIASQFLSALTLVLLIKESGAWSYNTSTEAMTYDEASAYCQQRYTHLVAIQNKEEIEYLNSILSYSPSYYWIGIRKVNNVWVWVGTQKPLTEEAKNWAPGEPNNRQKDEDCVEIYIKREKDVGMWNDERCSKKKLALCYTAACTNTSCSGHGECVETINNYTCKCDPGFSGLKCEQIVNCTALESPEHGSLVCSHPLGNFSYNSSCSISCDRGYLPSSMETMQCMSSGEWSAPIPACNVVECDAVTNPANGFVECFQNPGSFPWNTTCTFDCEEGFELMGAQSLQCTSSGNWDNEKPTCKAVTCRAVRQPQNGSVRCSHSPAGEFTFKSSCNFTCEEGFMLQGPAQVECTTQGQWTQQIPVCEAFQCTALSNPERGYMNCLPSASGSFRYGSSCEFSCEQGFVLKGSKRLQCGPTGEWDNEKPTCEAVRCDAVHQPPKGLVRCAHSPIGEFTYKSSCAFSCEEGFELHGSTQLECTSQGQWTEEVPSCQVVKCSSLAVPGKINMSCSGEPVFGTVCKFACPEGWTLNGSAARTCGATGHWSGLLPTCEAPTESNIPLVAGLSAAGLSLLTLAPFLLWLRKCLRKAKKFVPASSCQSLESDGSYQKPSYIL

Turning to `CCC(C)c1ccccc1O` (configuration not stated), the result in test [1], in test [2], in test [3], in [4], in test [5] and in test [6] was inactive. The result in test [7], in test [8], in [9], in [10], in [11] and in test [12] was inactive. Moreover, the outcome in [13] was “inactive”; in test [14], “inactive”; in [15] it was “inactive”; with CD40, CD40 (gene 958), “inactive”; in [16], “inactive”; in test [17] it was “inactive”. Besides, in test [18], the outcome was inactive.

For `COc1cccc(O)c1`, the result in test [1], in test [2], in [3], in [4], in test [5] and in [6] was inactive. The outcome in [7], in test [8], in [9], in [10], in test [11] and in test [12] was inactive. Moreover, the outcome is “inactive” in test [13]; “inactive” in test [14]; “inactive” in test [15]; “inactive” with CD40, CD40 (gene 958); “inactive” in test [16]; “inactive” in [17]. Besides, the result in test [18] was inactive.

With `Oc1ccc(Cc2ccccc2O)cc1`, the result in test [1], in [2], in [3], in test [4], in [5] and in [6] was inactive. Besides, the result in [7], in test [8], in test [9], in test [10], in [11] and in test [12] was inactive. For the same compound, the outcome is “inactive” in test [14]; “inactive” in test [15]; “inactive” with CD40, CD40 (gene 958); “inactive” in [16]; “inactive” in test [17]; “inactive” in [18].

In the case of `O=C(O)CCC(F)(F)C(F)(F)C(F)(F)C(F)(F)C(F)(F)C(F)(F)F`, the result in test [1], in [2], in test [3], in test [4], in test [5] and in [6] was inactive. For the same compound, the outcome in test [7], in test [8], in [9], in test [10], in [11] and in [12] was inactive. In addition, the outcome was “inactive” in [14]; “inactive” in test [15]; “inactive” in the test with CD40, CD40 (gene 958); “inactive” in [16]; “inactive” in test [18]. Further, the AC50 with CD40, CD40 (gene 958) is 15.6 µM (active); in test [17], 30 µM (active) and 51.1 µM (active) and 38.9 µM (active).

For `O=C(NCc1ncc(C(F)(F)F)cc1Cl)c1c(Cl)cccc1Cl`, the outcome in test [1], in test [2], in test [3], in test [4], in test [5] and in [6] was inactive. The result in test [7], in test [8], in test [9], in [10], in test [11] and in test [12] was inactive. Besides, the outcome in test [13] was “inactive”; in test [14], “inactive”; in test [15], “inactive”; with CD40, CD40 (gene 958) it was “inactive”; in test [16], “inactive”; in test [17], “inactive”. For the same compound, the result in [18] was inactive.

On to `OCC(CO)(CBr)CBr`, for which the outcome in test [1], in test [2], in test [3], in [4], in test [5] and in test [6] was inactive. The result in [7], in test [8], in test [9], in [10], in test [11] and in test [12] was inactive. Moreover, the outcome in test [13] is “inactive”; in [14] it was “inactive”; in [15] it was “inactive”; with CD40, CD40 (gene 958), “inactive”; in [16], “inactive”; in test [17], “inactive”. Moreover, the result in test [18] was inactive.

Consider `CCCCC(CC)C(=O)OCCOCCOCCOCCOC(=O)C(CC)CCCC` (configuration not stated), for which the half-maximal activity concentration (AC50) in test [1] is 20 µM (active). For the same compound, the outcome in test [2], in test [3], in [4], in test [5], in test [6] and in [7] was inactive. The result in test [8], in [9], in test [10], in [11], in test [12] and in test [13] was inactive. In addition, the outcome in test [14] was “inactive”; in test [15] it was “inactive”; with CD40, CD40 (gene 958), “inactive”; in [16], “inactive”; in test [17] it was “inactive”; in test [18], “inactive”.

The record behind these values is PubChem BioAssay (EPA / NIEHS).
